Screens deposited in PubChem by several laboratories.
Only some compounds are listed: those with a hit (about 3% of all), similar ones and a draw of the others.
MITF TRPM1 inh: reduces MITF-dependent TRPM1 promoter luciferase signal; 330,000 tested, 0.83% active; inhibition, % at 12.5 µM; SK-MEL-5 TRPM1 promoter luciferase, 24 h;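 active means mean inhibition across replicates of 60% or more, whatever share of single replicates reaches that level; inconclusive means some that reach 60%, reason not given; inactive means mean inhibition across replicates below 60%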
ABHD5-PLIN5 inh: inhibitors of human ABHD5-perilipin-5 interaction; Split G. princeps luciferase complementation, luminescence, 4 h; 360,000 tested, 0.78% active; AID 602281; inhibition, % at 4 µM;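 active means inhibition above the mean inhibition across every tested compound plus 3 SD, cut at about 22% in these data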
Target sequence (Q00G26 whole entry, looked up): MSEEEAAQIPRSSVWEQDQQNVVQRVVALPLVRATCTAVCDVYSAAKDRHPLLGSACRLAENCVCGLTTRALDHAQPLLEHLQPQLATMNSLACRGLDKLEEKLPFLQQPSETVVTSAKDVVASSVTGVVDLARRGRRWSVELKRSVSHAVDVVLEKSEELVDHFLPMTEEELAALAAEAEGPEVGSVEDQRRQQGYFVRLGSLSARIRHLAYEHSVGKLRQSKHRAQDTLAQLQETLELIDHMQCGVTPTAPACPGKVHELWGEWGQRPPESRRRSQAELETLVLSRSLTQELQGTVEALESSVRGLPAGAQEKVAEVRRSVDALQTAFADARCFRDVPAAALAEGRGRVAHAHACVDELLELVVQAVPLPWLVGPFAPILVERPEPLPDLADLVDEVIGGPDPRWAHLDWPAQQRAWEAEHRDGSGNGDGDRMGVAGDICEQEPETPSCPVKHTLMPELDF
Target sequence (Q8WTS1 whole entry, looked up): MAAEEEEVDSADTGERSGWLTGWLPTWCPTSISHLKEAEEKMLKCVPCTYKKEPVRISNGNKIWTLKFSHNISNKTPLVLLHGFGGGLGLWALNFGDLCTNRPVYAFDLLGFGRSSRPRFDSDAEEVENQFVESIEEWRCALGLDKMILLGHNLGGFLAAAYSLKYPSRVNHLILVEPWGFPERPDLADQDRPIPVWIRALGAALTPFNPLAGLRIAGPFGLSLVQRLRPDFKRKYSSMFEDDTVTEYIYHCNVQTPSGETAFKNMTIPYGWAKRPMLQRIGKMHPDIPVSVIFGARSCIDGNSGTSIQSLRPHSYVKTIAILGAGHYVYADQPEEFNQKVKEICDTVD
PAX8 inh HTS: lowers PAX8-driven luciferase in RMG-I cells. RMG-I TPO-luciferase reporter, SteadyGlo, 24 h. inhibition, % at 12.6 µM. 360,000 tested, 1.2% active;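 active means mean replicate inhibition at least 60% with every replicate also reaching 60%; inconclusive means only one of the two criteria is met; inactive means mean below 60% and not all replicates reaching 60%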;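 further: luciferase light reporting Pax8 driven TPO promoter activity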
Peg3 prom inh: reduces Peg3 promoter-driven luciferase expression in HeLa | HeLa PEG-Prom luciferase reporter, luminescence, overnight | inhibition, % at 20 µM | 360,000 tested, 1.7% active | AID 588405;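 active means inhibition of at least 50% at 20 µM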
EWS-Fli block: EWS/Fli transcriptional activity inhibition; A673 NR0B1-luciferase reporter, viability-normalised; inhibition, % at 12.6 µM; 350,000 tested, 0.67% active;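 active means mean inhibition of at least 50% after viability correction, with every replicate also passing that limit; inconclusive means mean reaches 50% but only one of two replicates passes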;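 further: firefly luciferase signal divided by Alamar Blue viability fluorescence both relative to DMSO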
Shn3 3UTR inh: reduces Shn3 3'UTR luciferase signal in osteoblasts. 360,000 tested, 0.52% active. inhibition, % at 12.5 µM. Clone20 osteoblast Shn3 3'UTR firefly luciferase, 24 h;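 active means mean inhibition of at least 75% with every replicate also reaching 75%; inconclusive means mean inhibition at least 75% but some replicate below; inactive means mean inhibition below 75%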
DNA binding: binds DNA displacing acridine orange. AC35, µM (titrated, usually from 68 µM). 640 tested, 2% active. salmon sperm DNA acridine orange fluorescence polarization. shares compounds with EWS-Fli block;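 active means fitted curve reaches a 35% signal fall AC35 below twice the sample's top valid tested dose, actives reach about 48 µM in these data; inactive means the rest, including activity in the rising direction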;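 further: lower polarization ratio signals compound binding to DNA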
Numbers stand for hits; - = inactive; ? = inconclusive; . = no result given.

SMILES	MITF TRPM1 inh	ABHD5-PLIN5 inh	PAX8 inh HTS	Peg3 prom inh	EWS-Fli block	Shn3 3UTR inh	DNA binding
N#C[C@H]1N[C@H](CO)[C@H]1c1ccc(C#Cc2ccc(F)cc2)cc1	.	.	-	.	53	.	-
C/C=C/c1ccc2c(c1)O[C@H](CN(C)C(=O)c1ccncc1)[C@@H](C)CN([C@@H](C)CO)S2(=O)=O	.	.	-	.	-	.	.
C[C@@H]1CN([C@@H](C)CO)S(=O)(=O)c2ccc(C#CCN(C)C)cc2O[C@@H]1CN(C)Cc1ccncc1	.	.	-	.	53	.	-
NCc1csc(NC(=O)Nc2cccc(C(F)(F)F)c2)n1	.	-	-	-	-	-	.
C[C@@H]1CN([C@H](C)CO)C(=O)c2cc(N(C)C)ccc2O[C@H]1CN(C)Cc1ccc(C(=O)Nc2ccccc2N)cc1	.	.	-	.	65.3	.	-
CN1CCN(C(=O)C[C@H]2CC[C@@H]3[C@@H](COc4ccc(NC(=O)c5cscn5)cc4C(=O)N3C)O2)CC1	.	.	-	.	-	.	.
COC(=O)N1C(=O)[C@](c2ccccc2)(C(C)C)N1C(=O)OC	-	-	-	-	-	-	.
CCCn1nnc(NC(=S)NC(=O)C(C)(C)C)n1	-	-	-	-	87	-	-
N#C[C@@H]1[C@H](c2ccc(C#Cc3ccc(F)cc3)cc2)[C@@H](CO)N1C(=O)Nc1ccc(F)cc1	.	.	103	.	75	.	-
C[C@@H]1CN([C@H](C)CO)C(=O)c2cc(NC(=O)CCCCCC(=O)Nc3ccccc3N)ccc2O[C@H]1CN(C)S(=O)(=O)c1ccc(Cl)cc1	.	.	.	.	52	.	-
CCOc1ccc(N=C2C(=O)Nc3ccc(C)c(Br)c32)cc1	-	-	-	-	52.1	-	-
COc1ccc(CN(C)c2ncnc3sccc23)c(OC)c1OC	-	-	-	-	63	-	-
Cc1ccccc1S(=O)(=O)N1CCCCN2[C@H](CO)[C@H](c3ccc(-c4ccccc4)cc3)[C@@H]2C1	.	.	-	.	-	.	.
O=C1C(=O)N(CCS(=O)(=O)c2ccccc2)c2ccccc21	-	-	-	-	61	-	-
O=C(C[C@@H]1CC[C@H](NC(=O)c2cccnc2)[C@@H](CO)O1)NCc1ccncn1	.	.	-	.	-	.	.
CCCNC(=O)[C@H]1N[C@H]2c3ccc(-c4cccc(F)c4)c(=O)n3C[C@H]2[C@@H]1CO	.	.	-	.	-	.	.
COC(=O)C[C@H]1C=C[C@@H](NC(=O)Nc2ccc(C(F)(F)F)cc2)[C@H](CO)O1	.	.	-	.	67	.	-
O=S1(=O)c2ccc(Br)cc2OC(COCc2ccccc2)CN1Cc1ccccc1 (stereo not given)	-	-	-	-	-	-	.
O=C(Nc1ccccc1)N[C@H]1CC[C@H](CCn2cc(-c3ccccc3F)nn2)O[C@H]1CO	.	.	-	.	-	.	.
NC(=O)CSc1nnc(-c2cccs2)n1Cc1ccco1	-	-	-	-	-	-	.
O=C(NC1CCCC1)N1CCCCN2[C@@H](CO)[C@@H](c3ccc(/C=C/c4ccccc4)cc3)[C@@H]2C1	.	.	104	.	73	.	-
O=C(/C=C/c1ccco1)Nc1ccc(Oc2ccc(Cl)cc2)cc1	-	-	.	-	.	-	.
COc1ccccc1/C=C1\SC(=S)N(CCC(=O)Nc2cc(C)on2)C1=O	-	-	-	-	52	-	-
COC(=O)C[C@@H]1CC[C@H]2[C@H](COc3ccc(NC(=O)Nc4cc(C)cc(C)c4)cc3C(=O)N2C)O1	.	.	-	.	64.3	.	-
C[C@@H]1CN([C@H](C)CO)C(=O)c2cc(NC(=O)CCN3CCOCC3)ccc2O[C@H]1CN(C)C(=O)Nc1ccc2c(c1)OCO2	.	.	.	.	-	.	.
COc1ccc(-c2cnc3c(c2)C(=O)N([C@H](C)CO)C[C@@H](C)[C@H](CN(C)C(=O)Cc2ccccn2)O3)cc1	.	.	.	.	-	.	.
